Test results reported in the supplement of paper PMC6555819.

How the values were obtained:
Experiment in all cases: PBM binding z-score (relative to random genomic background probes); higher = stronger binding; sequences stand for … in GC…GCGATTGACAGCGTAGAATGAAGG
[1] = test system: FXR:RXRa (NR concentration 270 nM, RXRa partner concentration 90 nM)
Outline: (§1)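 Probes were double-stranded and carried 34-nt variable regions with direct-repeat seeds, single-nucleotide variants, half-site ablations and random human genomic background sequences, printed on custom Agilent 4×180K protein-binding microarrays. Arrays were incubated 1 h with ligand-free nuclear receptor dimers in PBS pH 7.4, 2% milk, 0.02% Triton X-100, 1 mM DTT, 0.2 mg/mL BSA and 0.4 mg/ml salmon testes DNA. Antibodies against each partner (one per run) detected binding, and scanned fluorescence was regression-normalized. Binding z-scores use the random background probes as reference.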

[2] = test system: LXRa:RXRa (NR concentration 270 nM, RXRa partner concentration 90 nM)
Outline: as §1

[3] = test system: LXRa homodimer (NR concentration 270 nM)
Outline: as §1

[4] = test system: LXRb:RXRa (NR concentration 270 nM, RXRa partner concentration 90 nM)
Outline: as §1

[5] = test system: LXRb homodimer (NR concentration 270 nM)
Outline: as §1

[6] = test system: PPARa:RXRa (NR concentration 270 nM, RXRa partner concentration 90 nM)
Outline: as §1

[7] = test system: PPARg:RXRa (NR concentration 180 nM, RXRa partner concentration 90 nM)
Outline: as §1

[8] = test system: PPARg:RXRa 270nM:90nM, anti-RXR (NR concentration 270 nM, RXRa partner concentration 90 nM)
Outline: as §1

[9] = test system: PPARg:RXRa 30nM:10nM, anti-RXR (NR concentration 30 nM, RXRa partner concentration 10 nM)
Outline: as §1

[10] = test system: PPARg:RXRa 90nM:30nM, anti-RXR (NR concentration 90 nM, RXRa partner concentration 30 nM)
Outline: as §1

[11] = test system: PPARg:RXRa DBDmut IVT, anti-RXR (DBD mutation: RXRa K156A/R161A, NR concentration 270 nM, RXRa partner concentration 90 nM)
Outline: as §1

[12] = test system: PPARg:RXRa IVT, anti-PPARg (NR concentration 270 nM, RXRa partner concentration 90 nM)
Outline: as §1

[13] = test system: PPARg DBDmut:RXRa IVT, anti-PPARg (DBD mutation: PPARg1 K132A/R137A, NR concentration 270 nM, RXRa partner concentration 90 nM)
Outline: as §1

[14] = test system: PPARg DBDmut IVT, anti-PPARg (DBD mutation: PPARg1 K132A/R137A, NR concentration 270 nM)
Outline: as §1

[15] = test system: PPARg homodimer (NR concentration 180 nM)
Outline: as §1

[16] = test system: PXR:RXRa (NR concentration 270 nM, RXRa partner concentration 90 nM)
Outline: as §1

[17] = test system: PXR homodimer (NR concentration 270 nM)
Outline: as §1

[18] = test system: RARa:RXR (NR concentration 270 nM, RXRa partner concentration 90 nM)
Outline: as §1

[19] = test system: RARa homodimer (NR concentration 270 nM)
Outline: as §1

[20] = test system: RARb:RXRa (NR concentration 270 nM, RXRa partner concentration 90 nM)
Outline: as §1

Row | Sequence | PBM binding z-score [1] | PBM binding z-score [2] | PBM binding z-score [3] | PBM binding z-score [4] | PBM binding z-score [5] | PBM binding z-score [6] | PBM binding z-score [7] | PBM binding z-score [8] | PBM binding z-score [9] | PBM binding z-score [10] | PBM binding z-score [11] | PBM binding z-score [12] | PBM binding z-score [13] | PBM binding z-score [14] | PBM binding z-score [15] | PBM binding z-score [16] | PBM binding z-score [17] | PBM binding z-score [18] | PBM binding z-score [19] | PBM binding z-score [20]
1 | ATATGTATGTTAGCTGGGGTCATTCAGACTAGGC | 3.96 | 4.22 | 1.92 | 4.33 | 1.31 | 4.48 | 2.06 | 2.85 | 1.26 | 2.08 | 2.2 | 2.3 | 1.51 | 1.76 | 1.82 | 5.63 | 2.99 | 5.55 | 0.578 | 2.6
2 | TCTCAGAGGACACGAAGGTCAGAGCTTTCCAGAG | 1.39 | 1.27 | 0.407 | 0.974 | -0.749 | 2.07 | 0.696 | 2.01 | 3.02 | 2.45 | 1.91 | 1.5 | -0.856 | -1.02 | 1.11 | 2.05 | 0.954 | 2.02 | -0.195 | 3.78
3 | CCTCGGAGGACAACAGGGGGTCAGAGCTGCCAGA | 1.81 | 2.48 | 0.582 | 3.99 | 2.09 | 3.22 | 1.09 | 1.92 | -0.264 | 1.13 | -0.238 | 1.33 | 0.527 | 1.03 | 1.56 | 3.18 | 0.0814 | 3.3 | 0.607 | 2.71
4 | CTACCAAGGTGAACTAGGTCGTTGATTACTATTC | 1.2 | 1 | 0.238 | 1.61 | -0.516 | 2.59 | 1.12 | 1.6 | 0.168 | 1.05 | 3.53 | 3.8 | 0.391 | 0.182 | 0.824 | 1.4 | 0.424 | 1.61 | 0.0789 | 1.97
5 | CATACAGGGTCAGCTAGGCCAGAGTGGGGACGGC | 4.45 | 2.94 | 0.0582 | 2.72 | 0.724 | 4.31 | 2.96 | 3.01 | 0.597 | 1.9 | 1.06 | 2.57 | -0.069 | 1.07 | 1.44 | 2.19 | 0.0916 | 2.78 | 0.651 | 4.03
6 | TTACCAAGGTGAAAGCTCGTTGATGCACGCCTTG | 0.225 | -0.099 | -0.701 | -0.367 | -1.12 | 1.29 | 0.87 | 1.43 | 0.448 | 0.792 | 1.69 | 2.4 | 0.152 | -0.364 | -0.529 | -0.393 | -1 | 0.109 | -0.866 | 1.3
